# In the supplement of paper PMC10338343:
# ± gives the standard deviation.
# Tested on: MILI (PIWIL2) piRISC loaded with piRNA #1 (26 nt)
# Test: pre-steady-state target cleavage rate (min^-1); guide: piRNA #1 5'p-UGAGGUAGUAGGUUGUAUAGUAUCCA; MIWI and MILI are mouse PIWI proteins and EfPiwi is from a freshwater sponge; tags in brackets are library labels; higher = faster piRNA-guided slicing of the target
# Details: auxiliary factor: 500 nM mouse GTSF1
# How it was run: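 The pre-steady-state cleavage rate was calculated from a burst-and-steady-state fit. Data came from Cleave-'n-Seq, in which […] transcribed, DNA-blocked target RNA library was mixed with 1 nM active affinity-purified piRISC carrying one synthetic guide, with or without 500 nM GTSF1 partner protein, in HEPES–potassium acetate buffer at 33 °C for 0–8 or 0–960 min. Uncleaved targets were sequenced and normalised to depth and to weakly complementary targets, three trials were pooled, and k3 was capped at 0.0001 min^-1.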
# 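Also: 1 nM active piRISC with 0.1 nM target library at 33 °C single turnover.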
row,Sequence,pre-steady-state target cleavage rate
1,GGAGAGGAUACUAUACAACCUAGCUACCUCA,0.0538 ± 0.0062
2,GGAGACCUAUGUAUACAACCUACUACCUUCA,0.0648 ± 0.0099
3,GGAGACCUAUGAUUGACAACCUACUACCUCA,0.00768 ± 0.0032
4,GGAGACCAUACUAUACUAGCUACUACCUCA,0.182 ± 0.018
5,GGAGACCUAUGAAUUACAACCUACUACCUCA,0.00427 ± 0.0021
6,GGAGACGAUACUAAACAACCUACUACCACA,0.214 ± 0.019
7,GGAGACCUAACUAUAGUUCCUACUACCUCA,0.0706 ± 0.013
8,GGAGACCUAUGAUAUGUUUCUACUACCUCA,< 0.0001
9,GGAGACGAUACUAUACAACCUACUGACCUCA,0.118 ± 0.015
10,GGAGACCUAUGUAUACUACCUACUAGCUCA,0.0108 ± 0.0031
11,GGAGACCUAUCUAAACAACCAACUACCUCA,0.00401 ± 0.0024
12,GGAGACCUAUGAAUACAACCUACUACCGUCA,0.00898 ± 0.0024
13,GGAGACCUAUCUAUACAACCUAGAACCUCA,0.00829 ± 0.0026
14,GGAGACCUAUCUAUACAACCUACUACAUCA,0.051 ± 0.0067
15,GGAGUGGAAACUAUAGAACCUACUACCUCA,0.204 ± 0.014
16,GGAGACCUAUCUAUACAACGUUCUACCUCA,0.00394 ± 0.0033
